Assay results: ChEMBL document CHEMBL1961873, “Compounds: GSK PKIS; Assays: Nanosyn kinase panel” (2012)

What was measured:
[1] = target: T1, Serine/threonine-protein kinase TBK1 (Homo sapiens) (UniProt Q9UHD2); settings: at 1 µM;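 also: values are mean inhibition of TBK1, screened as part of the GSK published kinase inhibitor set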
T1 sequence (whole entry): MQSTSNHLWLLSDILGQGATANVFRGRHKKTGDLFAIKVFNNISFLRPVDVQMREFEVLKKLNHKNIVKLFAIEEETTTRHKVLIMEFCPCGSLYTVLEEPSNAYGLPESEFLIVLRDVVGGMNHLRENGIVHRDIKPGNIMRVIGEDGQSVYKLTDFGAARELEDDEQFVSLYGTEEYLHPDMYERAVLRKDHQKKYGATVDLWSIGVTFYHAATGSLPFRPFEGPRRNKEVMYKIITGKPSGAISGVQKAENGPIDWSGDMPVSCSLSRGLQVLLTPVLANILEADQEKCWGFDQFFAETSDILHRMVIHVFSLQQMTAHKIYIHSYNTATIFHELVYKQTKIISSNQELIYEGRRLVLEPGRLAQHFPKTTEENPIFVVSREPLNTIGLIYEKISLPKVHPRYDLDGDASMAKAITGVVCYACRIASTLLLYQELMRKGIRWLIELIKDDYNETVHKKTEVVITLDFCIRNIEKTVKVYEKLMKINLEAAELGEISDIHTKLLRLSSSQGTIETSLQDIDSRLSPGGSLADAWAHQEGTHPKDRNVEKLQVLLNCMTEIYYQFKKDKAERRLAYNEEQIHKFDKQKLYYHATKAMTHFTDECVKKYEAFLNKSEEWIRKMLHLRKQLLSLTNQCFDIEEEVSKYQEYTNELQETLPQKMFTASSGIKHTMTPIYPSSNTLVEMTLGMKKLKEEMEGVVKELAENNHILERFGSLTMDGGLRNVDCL

[2] = target: T2, Testis-specific serine/threonine-protein kinase 1 (Homo sapiens) (UniProt Q9BXA7); settings: at 0.1 µM
T2 sequence (whole entry): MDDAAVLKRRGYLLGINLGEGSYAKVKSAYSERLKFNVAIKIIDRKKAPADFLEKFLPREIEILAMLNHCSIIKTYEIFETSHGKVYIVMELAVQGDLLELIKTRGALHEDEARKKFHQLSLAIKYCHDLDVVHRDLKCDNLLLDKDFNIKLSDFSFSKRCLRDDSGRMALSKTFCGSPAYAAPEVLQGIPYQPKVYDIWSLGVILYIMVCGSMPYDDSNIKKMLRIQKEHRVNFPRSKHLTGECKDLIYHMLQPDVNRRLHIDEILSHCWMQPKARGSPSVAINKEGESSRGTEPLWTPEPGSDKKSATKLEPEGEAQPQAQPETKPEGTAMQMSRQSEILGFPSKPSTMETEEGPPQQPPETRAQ

[3] = target: T2, Testis-specific serine/threonine-protein kinase 1 (Homo sapiens); settings: at 1 µM
[4] = target: T3, Testis-specific serine/threonine-protein kinase 2 (Homo sapiens) (UniProt Q96PF2); settings: at 0.1 µM
T3 sequence (whole entry): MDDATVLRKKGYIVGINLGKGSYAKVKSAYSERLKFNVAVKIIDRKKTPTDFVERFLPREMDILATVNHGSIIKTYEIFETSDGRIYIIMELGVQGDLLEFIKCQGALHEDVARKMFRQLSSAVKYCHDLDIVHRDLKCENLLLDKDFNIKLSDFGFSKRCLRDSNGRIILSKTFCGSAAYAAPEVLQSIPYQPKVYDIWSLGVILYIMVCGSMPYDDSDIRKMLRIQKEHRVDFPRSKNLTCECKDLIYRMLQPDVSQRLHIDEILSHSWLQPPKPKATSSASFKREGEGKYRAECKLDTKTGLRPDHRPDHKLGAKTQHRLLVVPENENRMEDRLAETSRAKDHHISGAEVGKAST

[5] = target: T3, Testis-specific serine/threonine-protein kinase 2 (Homo sapiens); settings: at 1 µM
[6] = target: Casein kinase I isoform alpha (Homo sapiens) (UniProt P48729); settings: at 0.1 µM
[7] = target: Casein kinase I isoform alpha (Homo sapiens) (UniProt P48729); settings: at 1 µM
[8] = target: Casein kinase I isoform gamma-1 (Homo sapiens) (UniProt Q9HCP0); settings: at 0.1 µM
[9] = target: Casein kinase I isoform gamma-1 (Homo sapiens) (UniProt Q9HCP0); settings: at 1 µM
[10] = target: Casein kinase I isoform gamma-2 (Homo sapiens) (UniProt P78368); settings: at 0.1 µM
[11] = target: Casein kinase I isoform gamma-2 (Homo sapiens) (UniProt P78368); settings: at 1 µM
[12] = target: Casein kinase I isoform gamma-3 (Homo sapiens) (UniProt Q9Y6M4); settings: at 0.1 µM
[13] = target: Casein kinase I isoform gamma-3 (Homo sapiens) (UniProt Q9Y6M4); settings: at 1 µM
[14] = target: Cyclin-dependent kinase 1 (Homo sapiens) (UniProt P06493); settings: at 0.1 µM
[15] = target: Cyclin-dependent kinase 1 (Homo sapiens) (UniProt P06493); settings: at 1 µM
[16] = target: Cyclin-dependent kinase 2 (Homo sapiens) (UniProt P24941); settings: at 0.1 µM
[17] = target: Cyclin-dependent kinase 2 (Homo sapiens) (UniProt P24941); settings: at 1 µM
[18] = target: Cyclin-dependent kinase 2 (Homo sapiens) (UniProt P24941); settings: at 0.1 µM; remark: listed apart in the source
[19] = target: Cyclin-dependent kinase 2 (Homo sapiens) (UniProt P24941); settings: at 1 µM; remark: listed apart in the source
[20] = target: CDK3/Cyclin E (Homo sapiens) (UniProt P24864+Q00526); settings: at 0.1 µM;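 also: reported percentages are mean inhibition values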
Chain of CDK3/Cyclin E (Homo sapiens) (P24864 whole entry, looked up): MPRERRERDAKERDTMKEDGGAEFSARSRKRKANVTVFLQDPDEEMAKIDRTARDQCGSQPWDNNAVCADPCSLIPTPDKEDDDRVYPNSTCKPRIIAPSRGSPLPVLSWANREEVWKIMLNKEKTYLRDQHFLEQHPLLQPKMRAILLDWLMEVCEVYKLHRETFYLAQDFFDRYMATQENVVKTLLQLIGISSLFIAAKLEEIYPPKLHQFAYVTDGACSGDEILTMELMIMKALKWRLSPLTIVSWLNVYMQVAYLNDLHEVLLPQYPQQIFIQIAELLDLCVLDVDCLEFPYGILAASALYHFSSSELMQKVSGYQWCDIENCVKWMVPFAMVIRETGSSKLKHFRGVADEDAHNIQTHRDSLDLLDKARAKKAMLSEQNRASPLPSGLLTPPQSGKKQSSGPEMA
Chain of CDK3/Cyclin E (Homo sapiens) (Q00526 whole entry, looked up): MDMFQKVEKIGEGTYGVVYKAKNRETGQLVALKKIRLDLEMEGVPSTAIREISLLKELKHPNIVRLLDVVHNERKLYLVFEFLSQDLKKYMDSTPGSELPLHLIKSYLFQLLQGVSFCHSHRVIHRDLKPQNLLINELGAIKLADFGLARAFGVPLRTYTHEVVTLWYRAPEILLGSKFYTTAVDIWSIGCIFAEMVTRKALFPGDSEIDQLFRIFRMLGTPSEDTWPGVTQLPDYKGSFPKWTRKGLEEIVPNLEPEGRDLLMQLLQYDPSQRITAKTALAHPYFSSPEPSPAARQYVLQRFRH

Chain of Casein kinase I isoform gamma-3 (Homo sapiens) (Q9Y6M4 whole entry, looked up, canonical isoform): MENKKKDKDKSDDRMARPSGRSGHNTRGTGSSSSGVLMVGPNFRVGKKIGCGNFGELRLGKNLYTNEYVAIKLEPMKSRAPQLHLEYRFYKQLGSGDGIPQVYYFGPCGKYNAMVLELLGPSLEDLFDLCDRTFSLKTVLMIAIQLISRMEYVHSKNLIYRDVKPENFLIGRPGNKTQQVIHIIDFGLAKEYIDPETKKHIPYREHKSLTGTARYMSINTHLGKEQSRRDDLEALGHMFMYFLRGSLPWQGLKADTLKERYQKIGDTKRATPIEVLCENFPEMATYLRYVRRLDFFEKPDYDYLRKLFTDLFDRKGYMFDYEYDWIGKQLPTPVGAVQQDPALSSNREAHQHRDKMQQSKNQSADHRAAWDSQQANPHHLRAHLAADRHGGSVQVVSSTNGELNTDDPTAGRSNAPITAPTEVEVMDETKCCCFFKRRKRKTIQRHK
Chain of Casein kinase I isoform gamma-2 (Homo sapiens) (P78368 whole entry, looked up, canonical isoform): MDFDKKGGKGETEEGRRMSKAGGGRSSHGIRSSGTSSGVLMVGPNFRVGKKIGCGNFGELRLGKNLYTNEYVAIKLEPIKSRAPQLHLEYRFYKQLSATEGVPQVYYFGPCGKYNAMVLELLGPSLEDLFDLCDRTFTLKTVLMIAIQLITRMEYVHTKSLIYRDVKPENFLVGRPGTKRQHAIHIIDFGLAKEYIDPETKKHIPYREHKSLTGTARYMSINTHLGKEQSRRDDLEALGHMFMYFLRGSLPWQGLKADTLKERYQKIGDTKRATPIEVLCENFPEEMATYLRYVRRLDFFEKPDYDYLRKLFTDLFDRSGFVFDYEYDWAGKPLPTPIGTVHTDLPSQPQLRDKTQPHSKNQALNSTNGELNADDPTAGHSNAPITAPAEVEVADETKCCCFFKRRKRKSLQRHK
Chain of Casein kinase I isoform gamma-1 (Homo sapiens) (Q9HCP0 whole entry, looked up, canonical isoform): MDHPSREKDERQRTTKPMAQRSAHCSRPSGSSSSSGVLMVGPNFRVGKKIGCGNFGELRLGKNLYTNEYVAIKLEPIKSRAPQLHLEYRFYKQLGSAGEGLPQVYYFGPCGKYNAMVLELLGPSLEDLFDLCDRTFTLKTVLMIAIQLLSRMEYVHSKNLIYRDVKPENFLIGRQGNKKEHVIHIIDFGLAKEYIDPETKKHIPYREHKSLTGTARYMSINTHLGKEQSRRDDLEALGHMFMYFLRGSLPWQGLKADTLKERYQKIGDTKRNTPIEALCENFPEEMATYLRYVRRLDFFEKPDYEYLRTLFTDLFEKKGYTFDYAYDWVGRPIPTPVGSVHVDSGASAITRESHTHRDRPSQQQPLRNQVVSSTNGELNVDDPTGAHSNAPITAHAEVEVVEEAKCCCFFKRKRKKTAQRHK
Chain of Cyclin-dependent kinase 1 (Homo sapiens) (P06493 whole entry, looked up): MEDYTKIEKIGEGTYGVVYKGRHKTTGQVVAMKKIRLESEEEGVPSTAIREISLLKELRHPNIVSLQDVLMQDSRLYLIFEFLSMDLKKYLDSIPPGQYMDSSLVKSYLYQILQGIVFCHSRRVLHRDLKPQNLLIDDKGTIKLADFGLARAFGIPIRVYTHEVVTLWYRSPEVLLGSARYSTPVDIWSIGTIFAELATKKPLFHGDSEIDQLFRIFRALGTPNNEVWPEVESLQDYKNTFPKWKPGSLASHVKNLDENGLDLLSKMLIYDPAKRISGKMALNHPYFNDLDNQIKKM
Chain of Casein kinase I isoform alpha (Homo sapiens) (P48729 2-337 limits assumed): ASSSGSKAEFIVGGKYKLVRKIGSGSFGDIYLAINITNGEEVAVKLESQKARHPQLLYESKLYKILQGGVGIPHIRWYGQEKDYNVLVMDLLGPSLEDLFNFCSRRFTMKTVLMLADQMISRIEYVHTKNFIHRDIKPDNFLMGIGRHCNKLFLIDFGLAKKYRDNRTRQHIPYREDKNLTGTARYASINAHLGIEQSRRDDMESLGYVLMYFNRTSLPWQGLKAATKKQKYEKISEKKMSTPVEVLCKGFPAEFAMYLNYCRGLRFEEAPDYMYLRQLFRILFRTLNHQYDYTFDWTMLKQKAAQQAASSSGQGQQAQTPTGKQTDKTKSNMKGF

Row | SMILES | inhibition [1] | inhibition [2] | inhibition [3] | inhibition [4] | inhibition [5] | inhibition [6] | inhibition [7] | inhibition [8] | inhibition [9] | inhibition [10] | inhibition [11] | inhibition [12] | inhibition [13] | inhibition [14] | inhibition [15] | inhibition [16] | inhibition [17] | inhibition [18] | inhibition [19] | inhibition [20]
1 | CCc1cccc(CC)c1/C=C/c1cncc(C(=O)NC)c1 | 1.52% | 1.47% | 0.1% | 1.86% | -3.19% | 2.53% | 6.21% | 2.66% | 5.44% | 1.49% | 5.11% | 2.87% | 4.99% | -0.08% | 1.65% | 1.26% | 3.61% | 2.79% | 4.02% | -0.92%
2 | CCc1nccc2c1nc(-c1nonc1N)n2CC | 6.1% | 0.58% | 0.27% | -0.65% | -0.91% | 3.39% | 3.67% | 0.76% | 2.98% | 0.48% | 3.36% | -0.55% | 1.97% | 1.84% | 2.9% | 2.75% | 4.67% | 1.55% | 3.62% | 1.31%
3 | Clc1ccc(CNc2nccc(-c3cnn4ncccc34)n2)cc1 | 2.91% | 0.5% | -0.65% | 0.23% | -1.43% | 2.75% | 16.9% | 0.12% | 7.72% | 1.44% | 12% | -0.98% | 12.9% | 7.01% | 36.3% | 4.06% | 17.6% | 4.31% | 21.5% | 3.02%
4 | COc1ccc(-c2ccc3c(NC(=O)C4CC4)n[nH]c3n2)cc1 | 0.62% | 2.89% | 4.85% | 0.65% | 4.63% | 6.34% | 0.42% | 1.84% | 2.17% | 1.99% | 1.22% | 1.89% | 2.61% | 0.44% | 4.03% | 1.61% | 10.7% | 1.4% | 4.59% | 2.19%
5 | O=C(Nc1n[nH]c2cc(-c3ccccc3)ccc12)C1CC1 | 8.06% | 2.16% | 2.02% | 1.41% | 0.6% | 3.51% | 5.68% | 5.13% | 5.75% | 4.46% | 4.84% | 4.39% | 4.52% | 0.9% | 5.76% | 3.52% | 11.2% | 4.57% | 8.54% | 2.98%
6 | CCN(CC)Cc1ccc(Nc2nccc(-c3cnn4ncccc34)n2)cc1 | 12.3% | 5.5% | 26.5% | 0.81% | 2.16% | 15.2% | 54.3% | 2.36% | 6.01% | 1.79% | 13.7% | 0.62% | 10.6% | 36.3% | 68.1% | 39.5% | 82.5% | 40.4% | 70.1% | 28.6%
7 | COc1ccc2ncn(-c3cc(O[C@H](C)c4ccccc4Cl)c(C(N)=O)s3)c2c1 | 3.86% | 2.29% | 2.54% | 0.96% | 1.28% | 2.14% | 2.16% | 0.39% | -0.54% | -0.05% | 0.41% | -0.98% | -2.81% | -3.45% | -2.45% | -2.63% | -1.27% | -1.28% | 1.93% | -2.44%
8 | Fc1ccc(-c2c(-c3ccncc3)nc3n2CCS3)cc1 | 2.15% | 2.46% | 2.91% | 1.87% | 2.38% | 2.51% | 4.21% | -1.2% | -0.38% | -1.41% | -0.73% | -3.04% | -1.19% | -4.51% | -4.05% | -1.82% | -3.21% | -1.42% | 0.06% | 2.29%
